Data published in PubChem BioAssay (NCATS).
Records with an inconclusive call do not appear. Values without a mark were called inactive. Activity calls are given as the source filed them. Calls follow the shape of the dose curve; as a rule, active = well fitted inhibition curve with a large enough effect; inconclusive = small, poorly fitted or top-dose-only effect; inactive = no such curve, though single readings can be large or run the other way.

Molecular target: Furin (Homo sapiens) (UniProt P09958)
Experiment: Furin counterscreen qHTS for Zika virus inhibitors (AID 1347149); also: nearly all actives have a fitted effect of over 70% in size;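 as to activity change, negative = inhibition: fluorescence gain from furin cutting a BOC-RVRR-AMC peptide substrate over 15 min; top concentration of the series differs between compounds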
Conditions: furin enzymatic counterscreen, fluorogenic substrate; series mostly up to 57.5 µM; activity change, negative = inhibition: at the top concentration
From the text: Avindra Nath, Ph.D., National Institute of Neurological Disorders and Stroke (NINDS), Bethesda, MD
Radhakrishnan Padmanabhan, Ph.D., Georgetown University (GU), Washington D.C.
Zika Virus causes congenital defects, including microcephaly and is associated with Guillain-Barre syndrome, eningoencephalitis and myelitis in infected adult. […] Using a target-based approach, we hope to establish a screening paradigm to uncover novel, cell-active NS2B-NS3 protease (Zika Virus) specific inhibitors from NCATS' collection of small molecules using qHTS.
Four assay panel was created to identify potential Zika Virus inhibitors. Namely, (1) GU unlinked NS2B-NS3 AMC tagged protease qHTS, (2) GU unlinked NS2B-NS3 Rhodamine tagged protease qHTS, (3) NINDS linked NS2B-NS3 AMC tagged protease qHTS, (4) NINDS linked NS2B-NS3 Rhodamine tagged protease qHTS. Active compounds were re-acquired and re-screened to confirm inhibition. Inhibitors were further screened against various confirmatory and counterscreens in dose response format.
Early Translation Branch (ETB)
National Center for Advancing Translational Sciences (NCATS), Rockville, MD
National Institute of Health (NIH), Bethesda, Maryland
1536-well Furin BOC-RVRR-AMC Protocol:
Human recombinant Furin Serine Protease was purchased from Peprotech (catalog #450-47; full length; Rocky Hill, NJ). Briefly, 3 microL of enzyme (final concentrations of 5 nM), in assay buffer (100 mM HEPES pH 7.0, 1 mM CaCl2 with 0.01% Triton X-100) were dispensed into a 1,536-well solid-bottom black plate (Greiner Bio One, Monroe, NC). Twenty-three nL of compounds (final concentration range 7.28 nM to 114 microM) or control Furin Inhibitor I (Dec-RVKR-CMK; final concentration range 0.248 nM to 8.12 microM) were transferred via Wako Pin-tool (Wako Automation, Richmond, VA). Samples were incubated (RT, protected from light) for 15 minutes followed by a 1 microL substrate addition of BOC-RVRR-AMC (final concentration of 2 microM; Km = ~15 muM90). Plates were then read immediately on a ViewLux High-throughput CCD imager (PerkinElmer, Waltham, MA) equipped with standard UV fluorescence optics (340(30) nm excitation, 450(20) nm emission), then incubated (37C, protected from light) for 15 or 30 minutes (~9% conversion). The change in fluorescence intensity over the 15-minute reaction period was normalized against no-inhibitor and no-enzyme controls and the resulting percent inhibition data were fitted to a 4-parameter Hill equation. Furin Inhibitor I was used as intraplate control.
Potency is read from the fitted curve at half-maximal effect.

Chain of Furin (Homo sapiens) (P09958 whole entry, looked up): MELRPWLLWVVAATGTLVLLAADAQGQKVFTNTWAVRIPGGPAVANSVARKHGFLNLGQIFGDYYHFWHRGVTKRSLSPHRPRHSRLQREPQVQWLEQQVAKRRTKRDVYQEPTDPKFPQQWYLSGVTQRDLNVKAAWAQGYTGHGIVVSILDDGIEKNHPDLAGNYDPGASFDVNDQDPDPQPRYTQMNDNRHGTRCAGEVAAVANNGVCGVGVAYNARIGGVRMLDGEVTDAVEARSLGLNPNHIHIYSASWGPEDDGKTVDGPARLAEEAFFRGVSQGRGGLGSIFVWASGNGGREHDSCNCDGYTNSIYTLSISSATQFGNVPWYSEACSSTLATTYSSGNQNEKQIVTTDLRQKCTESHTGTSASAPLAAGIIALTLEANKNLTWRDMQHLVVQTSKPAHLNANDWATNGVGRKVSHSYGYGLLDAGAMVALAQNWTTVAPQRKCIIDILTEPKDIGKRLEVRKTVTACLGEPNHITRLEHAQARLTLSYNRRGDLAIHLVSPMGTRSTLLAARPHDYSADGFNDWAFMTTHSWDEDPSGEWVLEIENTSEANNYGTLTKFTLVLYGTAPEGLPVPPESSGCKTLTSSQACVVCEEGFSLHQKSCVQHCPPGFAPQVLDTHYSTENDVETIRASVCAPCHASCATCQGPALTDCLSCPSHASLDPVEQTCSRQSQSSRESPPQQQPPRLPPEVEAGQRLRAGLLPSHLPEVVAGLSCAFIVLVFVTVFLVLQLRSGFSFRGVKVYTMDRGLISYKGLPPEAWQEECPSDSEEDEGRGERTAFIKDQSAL

Compound | activity change, negative = inhibition | Potency
Cc1nc(N=Nc2ccc(S(=O)(=O)O)cc2S(=O)(=O)O)c(COP(=O)(O)O)c(C=O)c1O | 9.26% [at 114 µM] | 
COc1cc2c(CCNC(C)=O)c[nH]c2cc1O |  | 27.1 µM (active)
C/C(=C\c1ccc(C(=O)O)cc1)c1ccc2c(c1)C(C)(C)CCC2(C)C |  | 21.5 µM (active)
O=C1NC(=O)c2cc(Nc3ccccc3)c(Nc3ccccc3)cc21 | -5.52% | 
COc1ccccc1N1CCN(CCCNc2c(C)c(=O)n(C)c(=O)n2C)CC1 | 3.72% | 
Cn1c(=O)c2[nH]c(-c3ccc(S(=O)(=O)O)cc3)nc2n(C)c1=O |  | 12.1 µM (active)
O=C(O)c1ccccc1Nc1cccc(OCc2ccc3ccccc3n2)c1 | 13.5% | 
Cn1cc(C(F)(F)F)nc1-c1ccc(OCC(O)CNCCOc2ccc(O)c(C(N)=O)c2)cc1 (stereo unspecified) |  | 24.1 µM (active)
CNC(=O)c1cc2c(cn1)[nH]c1ccccc12 |  | 24.1 µM (active)
C=CCN1CCc2c(cc(O)c(O)c2Br)[C@@H](c2ccccc2)C1 | -10.7% | 
Cc1nc(N=Nc2cc(S(=O)(=O)O)c3cc([N+](=O)[O-])cc(S(=O)(=O)O)c3c2)c(COP(=O)(O)O)c(C=O)c1O | 7.21% [at 114 µM] | 
Nc1ccc(-c2ccc3ccccc3n2)cc1 | -15.4% | 
O=c1[nH]c(=S)[nH]c(-c2ccccc2)c1Cc1c(O)ccc2ccccc12 | -18.1% | 
CCCc1c(OCCCOc2ccc(OCC(=O)O)cc2)ccc(C(C)=O)c1O | -12.7% | 
CCc1ccc2c(-c3cccc(Cl)c3)nc(=O)n(CC)c2n1 |  | 21.5 µM (active)
CCCC[C@@]1(C2CCCC2)Cc2cc(OCC(=O)O)c(Cl)c(Cl)c2C1=O | 9.81% | 
